Several values for one entry are separate records, joined by “and”; a condition that tells them apart may be missing. Equal entries are not always repeated. Results filed as inconclusive are left out. More than one record can exist for a structure, and the calls need not agree. Activity calls are given as the source filed them. Unless noted, calls come from the whole dose curve; as a rule, active = well fitted curve in the direction sought with a large enough effect in the repeat runs; inconclusive = weak or mixed curves; inactive = no such curve, though single readings can be large; an effect the other way counts as inactive or inconclusive.
Columns and labels:
[1] = qHTS assay for small molecule agonists of the p53 signaling pathway (AID 651631; calls by dose curve; note: nearly all actives have a fitted effect of over 15% in size; note: potency is the fitted concentration of half-maximal effect)
In short: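 HCT-116 cells carrying a stable p53 response element–beta-lactamase reporter were plated, rested 5 h at 37 °C, then exposed to compound in DMSO for 16 h at 37 °C; reporter activity was read as FRET substrate fluorescence after 2 h at room temperature.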

[2] = qHTS assay for small molecules that induce genotoxicity in human embryonic kidney cells expressing luciferase-tagged ATAD5 (AID 651632); note: nearly all actives have a fitted effect of over 15% in size; note: potency is the fitted concentration of half-maximal effect
In short: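 HEK293T cells carrying a luciferase reporter tagged to ATAD5 were exposed to compound or DMSO vehicle for 16 hr at 37C, 5% CO2. Amplite was added, and after 30 min at room temperature luciferase activity was read as a marker of ATAD5 induction.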

[3] = qHTS assay for small molecule agonists of the p53 signaling pathway - cell viability (AID 651633; calls by dose curve; note: nearly all actives have a fitted effect of over 30% in size; note: potency is the fitted concentration of half-maximal effect)
In short: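 p53RE-bla cells, seeded at 4,000 per well and rested 5 h at 37 C/5% CO2, received compounds in DMSO for 16 h at 37 C. CellTiter-Glo was then added, and luminescence was read after 30 min at room temperature to gauge cytotoxicity.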

[4] = qHTS assay for small molecules that induce genotoxicity in human embryonic kidney cells expressing luciferase-tagged ATAD5 - cell viability (AID 651634; calls by dose curve; note: nearly all actives have a fitted effect of over 25% in size; note: potency is the fitted concentration of half-maximal effect)
In short: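 HEK293T cells expressing luciferase-tagged ATAD5 were exposed to compound or DMSO for 15.5 hr at 37C, 5% CO2. Viability was then read as live-cell protease activity by CellTiter-Fluor fluorescence after 30 min at 37C.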

[5] = qHTS assay for small molecule disruptors of the mitochondrial membrane potential - cell viability (AID 720634; calls by dose curve; note: nearly all actives have a fitted effect of over 20% in size; note: potency is the fitted concentration of half-maximal effect)
In short: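 HepG2 cells seeded overnight at 37 C, then exposed to compound or DMSO for 1 hr at 37 C, 5% CO2. m-MPI dye added, then CellTiter-Glo for 30 min at room temperature; viability read as ATP luminescence.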

[6] = qHTS assay for small molecule disruptors of the mitochondrial membrane potential (AID 720635); note: potency is the fitted concentration of half-maximal effect
In short: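 HepG2 cells (2,000/well) attached overnight at 37C, then took compound for 1 hr at 37C, 5% CO2. Mito-MPS dye was added for 30 min; fluorescence was read at 490/535 nm (monomers) and 540/590 nm (aggregates).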

[7] = qHTS assay to test for compound auto fluorescence at 590 nm (red) in HepG2 cells (AID 720674); note: potency is the fitted concentration of half-maximal effect
In short: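 Rose Bengal sodium served as the red fluorophore standard. HepG2 monolayers (overnight attachment, MEM with 10% FBS) were exposed to test compounds for 1 hr at 37 C and read at Ex 540/Em 590 nm.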

[8] = qHTS assay to test for compound auto fluorescence at 535 nm (green) in HepG2 cells (AID 720675)
[9] = qHTS assay to test for compound auto fluorescence at 590 nm (red) in HEK293 cells (AID 720679); note: potency is the fitted concentration of half-maximal effect
In short: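 Red autofluorescence, HEK293 cells: 2,000 cells/well; attach 4-5 hr 37C; add 23 nL cpd or DMSO; incubate o/n 37C 5% CO2; read Ex540/Em590; Rose Bengal sodium reference.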

[10] = qHTS assay to test for compound auto fluorescence at 460 nm (blue) in HEK293 cells (AID 720678)
In short: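 Intrinsic compound fluorescence is recorded in live HEK293 cultures after overnight incubation at 37C, 5% CO2, using excitation 405 nm and emission 460 nm. Values are referenced to triamterene.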
% is set by controls: 0 for no effect and ±100 for the full control effect; tags give direction and shape of the fitted curve or compound fluorescence and quenching.

Cc1c(C)c2c(c(C)c1O)CCC(C)(COc1ccc(CC3SC(=O)NC3=O)cc1)O2 (stereo not given)
inactive: Potency [2] | Potency [4] | Potency [5] | Potency [7] | Potency [8] | Potency [9]
active: Potency [1] 29.8 µM and 54.5 µM | Potency [3] 29.8 µM and 61.1 µM | Potency [6] 9.44 µM and 10.9 µM

NC(=O)N1C(=O)C(C(=O)c2cc(Cl)cs2)c2cc(F)c(Cl)cc21 (stereo not given)
active: Potency [1] 2.17 µM | Potency [3] 1.37 µM | Potency [4] 27.3 µM | Potency [5] 0.217 µM
inactive: Potency [2] | Potency [7] | Potency [8] | Potency [10] | Potency [9]

c1ccc(CSCc2ccccc2)cc1
inactive: Potency [1] | Potency [2] | Potency [3] | Potency [4] | Potency [5] | Potency [7] | Potency [8] | Potency [10] | Potency [9]
active: Potency [6] 43.1 µM

CCC(C)(C)C1CCCCC1OC(C)=O (stereo not given)
inactive: Potency [1] | Potency [2] | Potency [3] | Potency [4] | Potency [5] | Potency [7] | Potency [8] | Potency [10] | Potency [9]

CNC(=O)c1ccccc1
inactive: Potency [1] | Potency [2] | Potency [3] | Potency [4] | Potency [5] | Potency [6] | Potency [7] | Potency [8] | Potency [10]

NC(=O)NS(=O)(=O)c1ccc(N)cc1
inactive: Potency [1] | Potency [2] | Potency [3] | Potency [4] | Potency [5] | Potency [7] | Potency [8] | Potency [9]

C[C@@H]1C[C@H]2[C@@H]3CCC4=CC(=O)C=C[C@]4(C)[C@@]3(Cl)[C@@H](O)C[C@]2(C)[C@@]1(OC(=O)c1ccco1)C(=O)CCl
active: Potency [6] 11.4 µM
inactive: Potency [1] | Potency [2] | Potency [3] | Potency [4] | Potency [5] | fluorescence, relative to Rose Bengal [7] -0.134% [at 18.6 µM] | fluorescence, % of fluorescein control [8] 0.0009% [at 18.6 µM] | fluorescence, % of triamterene [10] 0.0948% [at 18.6 µM] | fluorescence, % of fluorescent control [9] 0.225% [at 18.6 µM]

CCN(C(=O)c1cc(C)cc(OC[C@H](C)Nc2ccncc2)c1)C(C)C
inactive: Potency [1] | Potency [2] | Potency [3] | Potency [4] | Potency [5] | Potency [7] | Potency [8] | Potency [10] | Potency [9]

COc1cc(-c2ccc(N=C=O)c(OC)c2)ccc1N=C=O
inactive: Potency [1] | Potency [2] | Potency [3] | Potency [4] | Potency [5] | Potency [7] | Potency [8] | Potency [10] | Potency [9]

CCN1/C(=C/C=C/c2sc3ccccc3[n+]2CC)Sc2ccccc21
inactive: Potency [2] | Potency [5] | Potency [8] | Potency [10]
active: Potency [1] 15 µM | Potency [3] 16.8 µM | Potency [4] 10.6 µM | Potency [7] 12.6 µM | Potency [9] 11.2 µM [fluorescent]

O=C(O)c1ccc(Cl)c(Cl)c1
inactive: Potency [1] | Potency [2] | Potency [3] | Potency [4] | Potency [5] | Potency [7] | Potency [8] | Potency [10]

Oc1cccc2cc3cccc(O)c3c(O)c12
inactive: Potency [1] | Potency [2] | Potency [3] | Potency [4] | Potency [5] | Potency [7] | Potency [8] | Potency [10] | Potency [9]

Oc1c(Cl)cc(Cl)c2cccnc12
active: Potency [1] 2.37 µM | Potency [2] 13.3 µM | Potency [3] 2.98 µM | Potency [6] 10.6 µM
inactive: Potency [5] | Potency [7] | Potency [8] | Potency [10] | Potency [9]

C=CC(=O)OCC(CO)(COCC(COC(=O)C=C)(COC(=O)C=C)COC(=O)C=C)COC(=O)C=C
inactive: Potency [7] | Potency [8] | Potency [10] | Potency [9]
active: Potency [1] 67.8 µM | Potency [2] 2.4 µM | Potency [3] 2.7 µM | Potency [4] 7.6 µM

COc1c(C)c2c(c(O)c1C/C=C(\C)CCC(=O)O)C(=O)OC2
inactive: Potency [2] | Potency [5] | fluorescence, relative to Rose Bengal [7] 0.0782% [at 18.6 µM] | fluorescence, % of fluorescein control [8] 0.0327% [at 18.6 µM] | fluorescence, % of triamterene [10] -0.0265% [at 18.6 µM] | fluorescence, % of fluorescent control [9] 0.167% [at 18.6 µM]
active: Potency [1] 0.0717 µM | Potency [4] 0.202 µM

Nc1c2ccccc2nc2ccccc12
inactive: Potency [2] | Potency [3] | Potency [5] | Potency [7] | Potency [8]
active: Potency [1] 3.35 µM and 1.91 µM | Potency [6] 11.9 µM and 4.27 µM

CC[C@H](c1ccc(O)cc1)[C@@H](CC)c1ccc(O)cc1
active: Potency [1] 5.07 µM and 13.7 µM | Potency [6] 8.04 µM and 9.69 µM
inactive and 54.5 µM (active): Potency [3]
inactive: Potency [2] | Potency [4] | Potency [7] | Potency [8] | Potency [10] | Potency [9]

C/C=C(\C)C(=O)OCc1ccccc1
inactive: Potency [1] | Potency [2] | Potency [3] | Potency [4] | Potency [5] | Potency [7] | Potency [8] | Potency [10] | Potency [9]

COc1cc(/C=C/C(=O)O[C@H]2CC[C@]34C[C@]35CC[C@]3(C)[C@@H]([C@H](C)CCC=C(C)C)CC[C@@]3(C)[C@@H]5CC[C@H]4C2(C)C)ccc1O
inactive: Potency [3] | Potency [4] | Potency [5] | Potency [7] | Potency [8] | Potency [10] | Potency [9]
active: Potency [1] 7.5 µM | Potency [2] 7.5 µM

Cc1cccc2c1cc1ccc3cccc4ccc2c1c34
inactive: Potency [2] | Potency [3] | Potency [4] | Potency [5] | Potency [7] | Potency [8] | Potency [10]
active: Potency [1] 2.49 µM

From PubChem BioAssay (Tox21)
